# In the library only some 2.1% were active in any assay of this set; here they are far more common.
# PABP FP inh – PABP-poly(A) binding inhibition; PABP-poly(A) RNA binding, fluorescence polarization; inhibition, % at 35 µM; hit rate 1% among 290,000;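 also: calls also rest on retests at 20 µM and on dose response follow-up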
# eIF4H FP inh – inhibitors of RNA binding by human eIF4H. eIF4H fluorescence polarization binding assay. inhibition, % at 35 µM. hit rate 0.94% among 290,000. AID 2012;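 also: calls also rest on retests at 20 µM and on dose response follow-up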
# NRP1-CendR mod – NRP-1/CendR interaction modulation; FAM-RPARPAR peptide binding to NRP-1, fluorescence polarization; AID 602438; O14786; inhibition, % at 25 µM; hit rate 0.85% among 360,000;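 active = inhibition or corrected inhibition above about 18%, plus a signal ratio from 0.5 to 1.5, limit read from the data, passing the limit was not always enough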
# Target sequence (O14786 whole entry, looked up): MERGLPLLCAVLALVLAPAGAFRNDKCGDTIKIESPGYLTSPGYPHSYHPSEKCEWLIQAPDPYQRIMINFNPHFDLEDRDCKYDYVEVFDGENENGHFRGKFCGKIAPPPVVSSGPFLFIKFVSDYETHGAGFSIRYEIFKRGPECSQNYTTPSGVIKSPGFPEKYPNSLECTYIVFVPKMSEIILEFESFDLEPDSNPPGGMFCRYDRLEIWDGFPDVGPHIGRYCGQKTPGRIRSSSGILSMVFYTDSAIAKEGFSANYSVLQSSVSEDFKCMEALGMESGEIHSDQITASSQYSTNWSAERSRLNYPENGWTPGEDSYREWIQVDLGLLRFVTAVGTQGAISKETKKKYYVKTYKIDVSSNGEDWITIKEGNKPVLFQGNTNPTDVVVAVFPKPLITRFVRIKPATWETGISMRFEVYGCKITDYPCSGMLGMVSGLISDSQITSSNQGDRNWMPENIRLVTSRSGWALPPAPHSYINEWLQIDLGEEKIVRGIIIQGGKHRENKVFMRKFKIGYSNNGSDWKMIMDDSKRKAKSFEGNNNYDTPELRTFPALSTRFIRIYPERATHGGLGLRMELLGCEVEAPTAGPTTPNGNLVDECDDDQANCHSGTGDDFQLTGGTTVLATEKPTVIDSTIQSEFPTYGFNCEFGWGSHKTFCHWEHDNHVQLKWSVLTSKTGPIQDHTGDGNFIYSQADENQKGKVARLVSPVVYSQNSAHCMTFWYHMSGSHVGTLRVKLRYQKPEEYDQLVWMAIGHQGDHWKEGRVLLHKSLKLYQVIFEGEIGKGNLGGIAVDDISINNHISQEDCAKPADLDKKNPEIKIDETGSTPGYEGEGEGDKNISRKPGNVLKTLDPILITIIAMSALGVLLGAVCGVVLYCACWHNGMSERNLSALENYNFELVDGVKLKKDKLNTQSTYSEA
# MLLE-PAM2 inh – blocks PAM2 peptide binding to the PABP1 MLLE domain; P11940; GST-MLLE / FITC-PAM2 fluorescence polarization; inhibition, % at 20 µM; hit rate 0.36% among 360,000; in the data active = inhibition above about 35%, passing the limit was not always enough;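 also: plate controls were DMSO wells with GST-MLLE for no effect and wells lacking GST-MLLE protein for full effect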
# Starred values were filed as active, the others as inactive; ? = inconclusive; . = no result given; + = active, no number. Unless noted, no rule for the calls is given here.
SMILES,PABP FP inh,eIF4H FP inh,NRP1-CendR mod,MLLE-PAM2 inh
CC(C)C(NC(=O)C1(NC(=O)OCc2ccccc2)CCCC1)C(=O)O (stereo not drawn),.,.,0,4
Cc1ccc(S(=O)(=O)Nc2ccc3c(c2)C(=O)N([C@@H](C)CO)C[C@@H](C)[C@@H](CN(C)S(=O)(=O)c2ccccc2)OCCCC[C@H](C)O3)cc1,.,.,-10,-24
O=C(Cc1cccs1)Nc1ccc(S(=O)(=O)Nc2ncccn2)cc1,10*,61*,-41,-32
O=S(=O)(NC1CCCCCCC1)c1ccccc1,-4,-6,-16,9
O=C1Nc2ccccc2-n2nnnc2C1N1CCN(c2ccc(C(F)(F)F)cc2[N+](=O)[O-])CC1 (stereo not drawn),.,.,19,.
COc1ccccc1NC(=O)CSc1ccc(-c2ccc(-n3ccnc3)cc2)nn1,.,.,4,0
CCOc1ccc(NC(=O)C2CCN(S(=O)(=O)c3ccc4c(c3)C(C)(C)C(=O)N4C)CC2)cc1,-12,-4,-12,18
N#Cc1c(N2CCCC(O)C2)nc(N)c2c(N)nc3c(c12)CC(=O)N3C12CC3CC(CC(C3)C1)C2 (stereo not drawn),62*,91*,-47,-42
Cc1cc(C)c2c(c1)NC(C(=O)O)C1CC=CC21 (stereo not drawn),86*,93*,-34,6
CC(=O)Nn1cnc2c(c1=O)C1(CCCC1)Cc1ccccc1-2,2,-2,3,-2
CCn1ncc(Br)c1C(=O)N(C)C12CC3CC(CC(C3)C1)C2,5,-4,27*,4
COc1ccc(S(=O)(=O)N2CCOCC2)cc1NC(=O)COC(=O)C1COc2ccccc2O1 (stereo not drawn),1,10,28*,-9
CCOC(=O)c1c(NC(=O)C(Sc2ccccc2)c2ccccc2)sc(C(=O)N(C)C)c1C (stereo not drawn),66*,+,19,16
CCCNC(=S)Nc1ccc(CC(=O)OC)cc1,3,1,24*,-18
Cc1cc2c(cc1C)-c1nnnn1C(N1CCCCC1)C(=O)N2 (stereo not drawn),.,.,21*,.
Cc1ccc(OCC(=O)OCC(=O)c2ccccc2)cc1C,-5,-1,1,0
CC1(C)CC(=O)C/C(=N/NC(=O)c2ccc(-c3ccccc3)cc2)C1,-4,3,-29,-19
Cn1nc(C(=O)O)c(=O)n(C)c1=O,.,.,-14,40*
NS(=O)(=O)c1ccc(NC(=O)c2cccc3cc4ccccc4nc23)cc1,.,.,-36,-6
O=C(Cn1nc(-c2cccc(Cl)c2)ccc1=O)NCC1COCCO1 (stereo not drawn),.,.,-6,-14
O=C(CCCC(=O)OCC(=O)c1cccs1)Nc1ccc(Oc2ccccc2)cc1,7,3,23*,7
O=C(O)/C(=C\c1ccccc1)c1ccc2ccccc2c1,.,.,21*,5
c1ccc(-c2nn3c(Cn4nnc5ccccc54)nnc3s2)nc1,47,70*,6,30
O=C(NC(=S)NNC(=O)c1ccccc1O)c1ccc([N+](=O)[O-])cc1,-12,3,-8,41*
FC(F)(F)c1cc(C(F)(F)F)c2ccc(Oc3ccccc3)nc2n1,-4,1,33*,1
SMILES,PABP FP inh,eIF4H FP inh,NRP1-CendR mod,MLLE-PAM2 inh
Cc1ccc(-c2ccccc2)n1-c1ccc(C(=O)O)cc1,-2,2,-10,4
Cc1ccc(P(=O)(CSC(=N)N)c2ccc(C)cc2)cc1,7,3,14,28
CN(Cc1ccc(F)cc1)C(=O)CNC(=O)c1ccc2c(c1)OCO2,.,.,12,5
COC(=O)CCCC1=CC2=C(c3ccccc3)C(=O)C(C)(OC(=O)C3CCCC3)C(=O)C2=CN1CCCCO (stereo not drawn),4,1,20,14
Oc1ccc2oc3c(c2c1)CCCC3,-3,3,28*,1
CC(C)(C)n1cnc2cc(NC(=O)c3ccccc3)ccc21,-9,-6,23*,16
CN(C(=O)COC(=O)c1cn(-c2ccccc2)nc1-c1ccccc1)C1CCS(=O)(=O)C1 (stereo not drawn),?,+,-3,9
CCN1C(=O)C(C(=O)c2ccccc2)SC1=S (stereo not drawn),-3,20,12,38*
Cc1cc2cc(CNC(=O)c3ccc(Br)o3)ccc2n1C,50,31,13,62*
CCN1C(=O)/C(=C\N(C)C)c2ccccc21,-2,4,13,7
O=C(c1ccco1)[C@@H]1[C@@H]2C(=O)N(c3ccc(F)cc3)C(=O)[C@@H]2C2c3ccccc3C=CN21 (stereo partly drawn),44*,70,.,.
O=C(/C=C/c1ccco1)OCc1nnc(-c2ccc(Cl)cc2)o1,+,57*,-34,-5
COc1ccccc1Oc1ccc(S(=O)(=O)N2CCOCC2)cc1S(=O)(=O)N1CCOCC1,-3,4,27*,16
Cc1cc(SCC(=O)NC(=O)NCc2ccco2)nc2c(C)cccc12,27*,51*,-12,14
CCC(C)Sc1ccc([C@H]2N[C@@](Cc3ccccc3)(C(=O)OC)[C@H]3C(=O)N(CC)C(=O)[C@@H]23)cc1 (stereo partly drawn),.,.,-2,8
COc1ccc(CNC(=O)CN2C(=O)CSc3ccc(S(=O)(=O)N4CCOCC4)cc32)cc1,2,-7,33*,3
COc1cccc(C(=O)OCC(=O)N2CCc3ccccc3C2)c1,.,.,4,-13
Cc1ccc(NC(=O)CC2SC3=NCCN3C2=O)cc1 (stereo not drawn),6,-2,0,44*
COc1ccc(CNC(=O)CCCn2nc(C)c3c(C)n(-c4ccc(C)cc4)nc3c2=O)cc1,-4,-4,16,-6
Cn1nnnc1SCC(=O)c1ccco1,3,-6,19*,-94
O=[N+]([O-])c1cccc(C=Nc2cc3c(cc2Br)OCCO3)c1,-13,-2,27*,1
O=C(CNC(=O)c1ccccc1F)N/N=C/c1cc(Br)ccc1OC(=O)/C=C/c1ccco1,-6,84*,-7,-21
CCc1nc(OCC(=O)c2ccccc2)c(C#N)c2c1COC(C)(C)C2,-14,-2,19*,1
COc1ccc(-c2nnc(SCC(=O)NCc3ccco3)o2)cc1,3,-1,-10,-43
CC(C)C1C(C#N)=C(N)Oc2n[nH]c(-c3cccs3)c21 (stereo not drawn),2,-20,2,-7
SMILES,PABP FP inh,eIF4H FP inh,NRP1-CendR mod,MLLE-PAM2 inh
CCCNC(=O)C(Cc1ccc(I)cc1)NC(=O)C1CC1 (stereo not drawn),.,.,12,-7
O=S1(=O)C=C[C@H](COCc2ccccc2)N1,.,.,6,7
COc1ccc(C(N)=S)c(OC)c1,10,-9,8,39*
C/C(=N/Nc1ccc(C(=O)O)cc1)c1ccc2c(c1)Nc1ccccc1S2,.,.,-16,0
COc1ccc(O)c(CN2CCC(n3nccc3NC(=O)c3ccccc3Cl)CC2)c1,3,2,-2,-9
COC(=O)c1cc2c(-c3ccccc3)c(C)c3ccccn3c-2c1C(=O)OC,120,126,-15,34
NC(=O)COC(=O)c1cccc2c1-c1ccccc1C2=O,53*,?,4,13
COCCn1c(Cc2ccccc2)nnc1SCC(=O)NC1CC1,4,7,25*,-2
CCOc1cc(N2CCOCC2)c(OCC)cc1NS(=O)(=O)c1cc(NC(C)=O)ccc1OC,20,59*,9,-12
Cc1cc(C(=O)NC(=S)Nc2cccc(C(=O)O)c2C)ccc1[N+](=O)[O-],4,2,-3,19
Cc1nc(CSc2ccc(Cl)cc2)cs1,-6,2,2,-3
Cc1ccc(/C=C/C(=O)OCn2nnc3ccccc3c2=O)o1,15,8,-2,2
CC(C)C(=O)Nc1ccc(NC(=S)NC(=O)c2ccc([N+](=O)[O-])cc2)cc1,0,-9,2,42*

# Screening data: PubChem BioAssay, Sanford-Burnham Center for Chemical Genomics
